An excerpt weighted towards active compounds, which were near 1.3% of everything screened.
NR2F2 inh: NR2F2 transcriptional activity inhibitors, primary screen, cell-based, luciferase reporter, HEK293T, luminescence; 370,000 tested, 0.7% active; COUP transcription factor 2 (Homo sapiens), P24468; inhibition, % at 8.6 µM; AID 686940, 2013; HEK293T NGFI-A luciferase reporter;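 active = inhibition above a per-plate cutoff, mean inhibition of test wells between control levels plus 3 SD, cut at about 38% in these data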;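 note: cells cotransfected with COUP-TFII expression vector driving the NGFI-A reporter; 0% = median of COUP-TF2 test wells and 100% = reporter-only cells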
NR5A2 inv ag: LRH-1 (NR5A2) inverse agonists, primary screen, cell-based, luminescence, HEK293T, StAR-luciferase reporter. 360,000 tested, 0.13% active. inhibition, % at 3.6 µM. Nuclear receptor subfamily 5 group A member 2 (Homo sapiens), O00482. LRH-1 transfected, 24 h;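 active = inhibition above the mean inhibition of all tested compounds plus 3 SD, cut at about 73% in these data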;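 note: 0% = DMSO wells and 100% = reporter-only cells lacking LRH-1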
Target sequence (O00482 whole entry, looked up): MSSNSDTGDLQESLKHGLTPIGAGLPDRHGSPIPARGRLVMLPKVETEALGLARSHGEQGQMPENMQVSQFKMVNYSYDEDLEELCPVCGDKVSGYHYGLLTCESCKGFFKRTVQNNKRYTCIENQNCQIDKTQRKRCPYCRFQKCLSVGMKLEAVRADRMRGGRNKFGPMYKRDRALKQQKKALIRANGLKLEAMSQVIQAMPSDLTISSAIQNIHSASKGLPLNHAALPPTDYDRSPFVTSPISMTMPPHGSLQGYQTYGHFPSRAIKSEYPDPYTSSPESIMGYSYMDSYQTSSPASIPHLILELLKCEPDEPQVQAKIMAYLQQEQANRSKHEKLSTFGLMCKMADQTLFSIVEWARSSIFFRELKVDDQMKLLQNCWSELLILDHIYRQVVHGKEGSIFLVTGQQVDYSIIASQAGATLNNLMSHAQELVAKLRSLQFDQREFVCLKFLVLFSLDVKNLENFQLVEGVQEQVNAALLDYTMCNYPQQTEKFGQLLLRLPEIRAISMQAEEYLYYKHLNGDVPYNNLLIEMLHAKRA
Gli-Sufu block: Gli-Sufu pathway antagonists, primary screen, luciferase luminescence, Sufu-KO-LIGHT cells, uHTS; 340,000 tested, 0.74% active; Sufu-KO-LIGHT fibroblasts, Gli luciferase reporter luminescence; AID 588413, 2011; inhibition, % at 5 µM;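 active = inhibition above about 55%, limit read from the data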;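 note: 0% = DMSO-treated cells and 100% = wells with medium but no cells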
NCOA3 inh: SRC3 coactivator transcriptional activity inhibitors, primary screen, cell-based, luminescence. 360,000 tested, 0.17% active. Nuclear receptor coactivator 3 (Homo sapiens), Q9Y6Q9. AID 588352, 2011. inhibition, % at 3.6 µM. HEK293 GAL4-SRC3 luciferase reporter;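 active = inhibition above a per-campaign cutoff, the mean of all compounds plus 3 SD, cut at about 60% in these data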;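 note: 0% = DMSO-treated cells and 100% = gossypol-treated cells at 36 µM; higher means less SRC3-driven luciferase light from the GAL4 reporter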
SRC1 inh: SRC1 coactivator transcriptional activity inhibitors, primary screen, cell-based, luminescence | Nuclear receptor coactivator 1 (Homo sapiens), Q15788 | HEK293 GAL4-SRC1 luciferase reporter | inhibition, % at 3.6 µM | 360,000 tested, 0.12% active | AID 588354, 2011;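 active = inhibition above the campaign mean plus 3 SD, with each screening campaign given its own cutoff, cut at about 60% in these data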;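 note: 0% = DMSO treated cells and 100% = gossypol at 36 µM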
NCOA2 inhibitor: inhibition of GAL4-SRC2 driven luciferase reporter, primary screen, SRC2 inhibitor project, cell-based, luminescence; HEK293 GAL4-SRC2 luciferase reporter; 370,000 tested, 0.17% active; inhibition, % at 9 µM; Nuclear receptor coactivator 2 (Homo sapiens), Q15596; AID 651957, 2012;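 active = inhibition above the mean inhibition of all tested compounds plus 3 SD, set per campaign, cut at about 52% in these data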;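 note: 0% = DMSO treated cells and 100% = cells given Gossypol at 36 µM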
Gli antag conf: Gli-SUFU pathway antagonists, confirmation, single concentration, luciferase luminescence, Sufu-KO-LIGHT cells; shares compounds with Gli-Sufu block; Gli luciferase reporter; inhibition, % at 5 µM; 2,500 tested, 40% active; AID 602428, 2012;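 active = mean inhibition at 5 µM reaching about 45%, limit read from the data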;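 note: plate controls were DMSO-treated cells for no effect and wells lacking cells for full effect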
SufuKO cytotox: cytotoxicity in Sufu-KO-LIGHT cells, confirmation, cytotoxicity control for Gli-SUFU antagonist project, cell-based, ATP luminescence, single concentration | AID 651994, 2013 | 2,500 tested, 32% active | shares compounds with Gli-Sufu block | cytotoxicity, % at 5 µM;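 active = mean cytotoxicity at 5 µM above about 25%, limit read from the data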;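 note: cells exposed to compound overnight for roughly 16 to 18 hours; plate controls were DMSO wells with cells for no effect and medium without cells for full effect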
Wnt3a counter: Wnt3a reporter signal inhibition, confirmation, counter-screen for Gli-SUFU antagonist project, Wnt-LIGHT cells, luminescence, single concentration | Wnt3a-driven luciferase reporter | inhibition, % at 6.25 µM | 2,500 tested, 20% active | AID 651995, 2013 | shares compounds with Gli-Sufu block;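 active = mean inhibition above about 25%, limit read from the data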
Starred values were filed as active, the others as inactive; x = not tested or not shown.

SMILES	NR2F2 inh	NR5A2 inv ag	Gli-Sufu block	NCOA3 inh	SRC1 inh	NCOA2 inhibitor	Gli antag conf	SufuKO cytotox	Wnt3a counter
CCCCCCNC(=O)c1c(N)[nH]c(C(=O)c2ccccc2)c1-c1ccc(O)cc1	-7	x	x	x	x	x	x	x	x
COc1ccc(C(CC(=O)O)NC(=O)COc2ccccc2)cc1 (stereo unspecified)	1	3	53	16	-14	13	23	4	5
CCN(CC)CCNC(=O)c1ccc(NC(=O)c2cccc(S(=O)(=O)N3CCCCCC3)c2)cc1	-16	-37	51	2	-9	11	14	19	-22
COc1ccc(CSc2nnc(SCC(=O)Nc3ccc4c(c3)OCO4)s2)cc1	14	x	x	x	x	17	x	x	x
O=c1c2cc3cc(Cl)ccc3nc2ncn1Cc1ccc(Oc2ccccc2)cc1	23	x	x	x	x	6	x	x	x
COC(=O)[C@]12C[C@H](CC(=O)NCCC(C)C)C(=O)N(Cc3cccc4ccccc34)C1=C[C@H](C(C)(C)C)O[C@@H]2C	10	x	x	x	x	20	x	x	x
CC1Cc2ccccc2N1C(=O)C1CCCN1S(=O)(=O)c1ccc(Cl)cc1 (stereo unspecified)	4	33	99*	0	15	12	20	14	-32
CCOc1ccc(-n2c(SCC(=O)Nc3cc(C)c(NC(=O)c4ccccc4)cc3OC)nnc2-c2ccncc2)cc1	-4	x	x	x	x	18	x	x	x
CC1CN(C(=O)c2cccc(S(=O)(=O)N3CCN(c4ccc(F)cc4)CC3)c2)CC(C)O1 (stereo unspecified)	3	5	15	-2	-1	14	x	x	x
Brc1ccc(CSc2ccc3nnc(-c4cccnc4)n3n2)cc1	-43	13	26	-9	-13	-8	x	x	x
Cn1c(=O)c(=O)n(C)c2cc(S(=O)(=O)N3CCN(Cc4ccc5c(c4)OCO5)CC3)ccc21	-9	x	x	x	x	-7	x	x	x
Cc1ccc(C)c(OCC(O)CN2CCC(CN3C(=O)c4cccc5cccc(c45)C3=O)CC2)c1 (stereo unspecified)	35	-1	51	13	-3	7	33	13	28*
Cc1ccc(CSc2ccc3nnc(-c4cccnc4)n3n2)cc1	-29	-6	52	-2	-5	6	14	3	-3
N#CCC(=O)Nc1ccc(C(=O)OCC(=O)C23CC4CC(CC(C4)C2)C3)cc1	-6	4	-8	-18	10	14	x	x	x
Cc1ccc(CNC(=O)C(=O)NCC2OCCN2S(=O)(=O)c2ccc(C)cc2)cc1 (stereo unspecified)	19	4	-4	14	-50	-3	x	x	x
Cc1ccc(CNC[C@@]23CO[C@H](c4ccc(Cl)cc4)N2[C@@H](c2ccc(Cl)cc2)SC3)o1	5	x	x	x	x	19	x	x	x
COc1ccc(S(=O)(=O)Nc2ccccc2C(=O)NC2CC2)cc1NC(C)=O	3	-5	-4	-10	7	3	x	x	x
Cc1sc2c3ccsc3ccc2[n+]1C	9	3	-2	-4	-12	-13	x	x	x
CCOc1ccc2[nH]c3c(N4CCN(C(=O)c5ccco5)CC4)ncnc3c2c1	20	5	60*	12	0	-19	50*	19	-78
C=CCCc1ccc(C#N)c(SCc2c(C(=O)OCC)c3cc(OC(C)=O)c(Br)cc3n2C)n1	x	-4	73*	-12	10	x	85*	43*	41*
OCCC1CN(Cc2nc(-c3ccc(F)cc3)cs2)CCN1CCc1ccccc1 (stereo unspecified)	15	0	-1	12	-14	11	x	x	x

Compound activity (PubChem BioAssay)
